Compound activity from PubChem.
MCF10A rerep = induces DNA re-replication in MCF 10a normal breast cells | Potency, µM (highest dose often 46.1 µM), for the others: at the top dose activity, positive = re-replication, usual class: activators | AID 624296 | MCF 10A DNA re-replication, Hoechst nuclear intensity, 48 h | 350,000 tested, 2.9% active; note: % of control where 0% means no effect; nearly all actives have a fitted effect of over 50% in size
KB-3-1 cytotox = kills parental KB-3-1 adenocarcinoma cells. KB-3-1 viability, CellTiter-Glo ATP luminescence, 72 h. Potency, µM (series often up to 46.1 µM), usual class: cytotoxic. 400,000 tested, 1.4% active. AID 1347075; note: % is set by controls: 0 for no effect and ±100 for the full control effect; nearly all actives have a fitted effect of over 60% in size
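Multi-concentration cytotoxicity screen in KB-3-1 cells grown in DMEM lacking phenol red with 10% FBS. After 72 h at 37 °C with compound, ATP-dependent luminescence was recorded.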
HT1080 IDH1KD tx = HT-1080 IDH1 knockdown cell toxicity (counter line) | 360,000 tested, 2% active | Potency, µM (doses to about 46.1 µM), for inactives: at the top dose activity, negative = toxicity, usual class: cytotoxic | HT-1080 IDH1 knockdown viability, ATP luminescence, 48 h;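 note: 0% = DMSO wells and -100% = cell-free medium wells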
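% activity derives from luminescence (CellTiter-Glo), normalised to DMSO and no-cell wells. HT-1080-IDH1KD cells, 750/well, had 48 h compound exposure at 37 °C.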
SW480 rereplic = induces DNA re-replication in SW480 colon adenocarcinoma cells; SW480 DNA re-replication, Hoechst DNA content imaging, 48 h; AID 624297; Potency, µM (doses to about 46.1 µM), inactives show at the top dose re-replication activation, actives largely listed as activators; 340,000 tested, 1.8% active; note: % of control where 0% means no effect; nearly all actives have a fitted effect of over 55% in size
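DNA re-replication was detected as more nuclei of elevated Hoechst intensity after 48 hr exposure to compound (23 nL pinned per well of 250 cells).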
HT1080NT lethal = kills 2HG-producing HT-1080-NT fibrosarcoma cells. HT-1080-NT fibrosarcoma viability, CellTiter-Glo ATP luminescence, 48 h. 360,000 tested, 1.6% active. AID 686970. Potency, µM (series often up to 46.1 µM), inactives show at the top dose activity, negative = less viability, usual class: cytotoxic;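 note: NT is the 2HG producing partner of a matched IDH1 knockdown line; 0% = DMSO-treated cells and -100% = media-only wells without cells; nearly all actives have a fitted effect of over 55% in size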
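Toxicity toward the 2HG-producing NT line was scored as %Activity, normalised to DMSO and no-cell wells, from CellTiter-Glo luminescence after 48 hours' treatment.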
KB-V1 cytotox = kills drug-selected multidrug resistant KB-V1 cells | KB-V1 MDR cells viability, CellTiter-Glo, 72 h | Potency, µM (series often up to 46.1 µM), most hits filed as cytotoxic | 400,000 tested, 3.4% active | AID 1347076; note: % is set by controls: 0 for no effect and ±100 for the full control effect; nearly all actives have a fitted effect of over 60% in size
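Cells of the MDR subline KB-V1 are plated, dosed with compound at multiple concentrations, and incubated 72 h at 37 degrees C; CellTiter-Glo is then added and luminescence read after 10 min.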
The depositor's hits bear a star; i = inactive; ? = inconclusive; nt = no result shown; [ ] = remark or other dose. Shown are actives, neighbours in structure and some others; about 8% of the full set was active somewhere. Calls come from the whole dose curve; as a rule, active = well fitted curve in the direction sought with a large enough effect; inconclusive = small, poorly fitted or top-dose-only effect, or another doubt; inactive = no such curve, though single readings can be large; an effect the other way counts as inactive or inconclusive. Potency is the fitted concentration of half-maximal effect.

SMILES | MCF10A rerep | KB-3-1 cytotox | HT1080 IDH1KD tx | SW480 rereplic | HT1080NT lethal | KB-V1 cytotox
CCc1ccc(Oc2c(C(F)(F)F)oc3c(CN4CCC(C)CC4)c(O)ccc3c2=O)cc1 | nt | i | nt | nt | nt | i
CC(C)C[C@@H](CN1CCC[C@H]1CN1C(=O)C(=O)NC[C@@H]1Cc1ccccc1)N1C[C@H](Cc2ccc(O)cc2)N(CC2CCCCCC2)C(=O)C1=O | nt | ? | 18µM* | nt | 23µM* | i
CCOC(=O)[C@]12CCCC=C1N(Cc1cccc3ccccc13)C(=O)[C@H](CC(=O)N1CCCC1)C2 | nt | i | -10% | nt | -10% | 9.2µM*
COc1nc(OC)nc(N2CCC(C(=O)NC3CC3)CC2)n1 | 1% | i | 4% | -28% | 14% | i
CCCN1CCN(CCCNC(=O)Cn2c(-c3cccs3)cc3ccccc32)CC1 | nt | ? | nt | nt | nt | i
Cc1noc(C)c1C(=O)Nc1sc2c(c1C(N)=O)CCCCC2 | -7% | i | -4% | -15% | -19% | 21µM*
NC1=NC(=Nc2ccc(Br)cc2)c2ccccc21 | ? | ? | 13µM* | -2% | 23µM* | i
COc1cccc(C(=O)Nn2c(-c3cccs3)nc3ccccc3c2=O)c1OC | 17% | i | -3% | -2% | 0% | ?
Cc1ccccc1-c1nc(NCC2CC2)nc2ccsc12 | nt | i | -12% | nt | -1% | i
CCn1c(=N)c(C(=O)NCC2CCCO2)cc2c(=O)n3cc(C)ccc3nc21 (stereo not given) | nt | i | nt | nt | nt | i
C/C(=N\NC(=O)c1ccc(N)cc1)C1CC1 | 7% | i | 13% | -3% | 19% | ?
CC(=O)Nc1ccc(C2=CC(=O)C[C@H](c3ccc(Cl)cc3)C2)cc1 | 18µM* | i | -18% | ? | -12% | i
CCCCNc1ncnc2c1cnn2Cc1ccc(Cl)cc1 | ? | ? | ? | ? | ? | i
CC(C)(C)OC(=O)NCc1ccc(NC(=O)c2nc[nH]c2C(=O)NCCNC(=O)c2[nH]cnc2C(=O)Nc2ccc(CNC(=O)OC(C)(C)C)cc2)cc1 | 23µM* | i | 13µM* | ? | 12µM* | i
CNc1nc(-c2ccc3c(c2)CCN3C(=O)c2cccc(F)c2)cs1 | 26% | 15µM* | ? | 15µM* | ? | i
CCOC(=O)c1nn(-c2cccc(OC)c2)c2nc(Nc3ccccc3)cc(=O)n12 | ? | i | -27% | 23µM* | -9% | i
CCN(C(=O)CSc1nc2ccccc2nc1Cc1ccc(F)cc1)c1cccc(C)c1 | nt | i | nt | nt | nt | i
COc1ccc(-c2ccc(NS(=O)(=O)c3ccc(OC)c(OC)c3)cc2)nn1 | nt | i | nt | nt | nt | i
COC(=O)/C=c1/s/c(=C(/C#N)C(=O)N2CCCCC2)n(-c2ccccc2)c1=O | 13% | i | -16% | 0.33µM* | 6% | i
Cn1c(=O)n(C)c2cc(NS(=O)(=O)c3ccc(F)cc3)c(NCc3ccccc3)cc21 | nt | i | nt | nt | nt | ?
OC(COc1cccc2ccccc12)CN1CCN(c2ccccc2Cl)CC1 (stereo not given) | 18µM* | i | ? | ? | ? | i
COCCNC(=O)/C(C#N)=C/c1c(N2CCN(C)CC2)nc2c(C)cccn2c1=O | -6% | i | 2% | 21µM* | 4% | i
Oc1c(Br)cc(Br)cc1/C=N/NC(=S)N[C@H]1CC2C=CC1C2 (stereo not given in full) | 5.8µM* | ? | 21µM* | ? | ? | ?
Fc1ccc(N/N=C/c2cccnc2)c(F)c1 | -11% | i | 15µM* | -9% | ? | i
O=C(COC(=O)Cn1cnc2ccccc21)Nc1ccc(Br)cc1 | nt | i | -2% | nt | 9% | i
SMILES | MCF10A rerep | KB-3-1 cytotox | HT1080 IDH1KD tx | SW480 rereplic | HT1080NT lethal | KB-V1 cytotox
Cn1c2c(c3cnc4cc(Cl)ccc4c31)CN(Cc1ccc(Cl)cc1)CC2 | nt | ? | nt | nt | nt | i
Cc1cccc(C(=O)N2CCc3cc(-c4csc(NC(=O)CN5CCCC5)n4)ccc32)c1 | 16µM* | i | 16µM* | ? | 21µM* | ?
CCN1C(=O)C(CC(=O)Nc2ccc(OC)cc2)N(CCc2ccccc2)C1=S (stereo not given) | 7% | ? | ? | -5% | ? | 21µM*
O=C(c1ccccc1Cl)N1CCc2ccccc2C1 | 5% | i | -6% | -7% | -1% | i
C/C(=N\NC(=O)c1cc(C)nc2ccccc12)c1ccncc1 | 12µM* | ? | 7.3µM* | 5.2µM* | ? | ?
Cc1ccc(-c2ccc(CN3C(C(C)C)C(=O)N(Cc4cn(CCC5OCCO5)nn4)CCS3(=O)=O)cc2)c(C)c1 (stereo not given) | nt | ? | 23µM* | nt | ? | ?
CCOC(=O)N1CCN(c2c(F)cc3[nH]c(=S)[nH]c3c2Br)CC1 | 8.2µM* | ? | ? | ? | 16µM* | 8.2µM*
Cc1ncsc1C(=O)NCc1ccc(N2CCCC2=O)cc1 | -1% | i | 1% | -4% | 6% | 16µM*
Nc1nonc1-n1nnc(C(=O)N/N=C/c2ccc(OCc3ccc(F)cc3)cc2)c1COc1ccccc1 | ? | i | ? | 15µM* | 18µM* | i
Nc1cccc2c(O)cccc12 | 14% | ? | -16% | -2% | -19% | ?
CCCCCn1c(=O)[nH]c2cc(C(=O)N3CCN(c4cc(Cl)ccc4C)CC3)ccc2c1=O | nt | i | nt | nt | nt | i
COc1ccccc1-c1ccc2c(c1)C(C)(Cc1cccc(F)c1)C(=O)N2 (stereo not given) | nt | ? | ? | nt | ? | 21µM*
COC(=O)CCS(=O)(=O)c1nc(-c2ccccc2)cc(C(F)(F)F)n1 | 3.7µM* | i | 3.5µM* | ? | 7.1µM* | ?
C=CCn1c(Cc2cccc3ccccc23)n[nH]c1=S | -1% | i | -4% | ? | -10% | 18µM*
COC(=O)c1ccc(N/N=C/c2cc([N+](=O)[O-])cc(OC)c2O)cc1 | 11% | i | -4% | -14% | -22% | i
O=C(CCl)Nc1ccc(N2CCCCCC2)cc1 | 15µM* | ? | 18µM* | 21µM* | 23µM* | i
COc1ccccc1OCC(=O)NCC1(N(C)C)CCCCC1 | nt | i | nt | nt | nt | i
COc1ccccc1-n1nnnc1SCC(=O)Nc1ccccc1 | -2% | i | -19% | -1% | -14% | ?
